The supplement of paper PMC10681739

What was measured:
ETS1 [1] = target: T1, ETS1 (UniProt P14921); experiment: ETS1 binding intensity (PBM fluorescence), ETS1 alone (arbitrary fluorescence units); higher = stronger binding; details: ETS1 concentration 1 nM; RUNX1 concentration 0 nM
T1 sequence: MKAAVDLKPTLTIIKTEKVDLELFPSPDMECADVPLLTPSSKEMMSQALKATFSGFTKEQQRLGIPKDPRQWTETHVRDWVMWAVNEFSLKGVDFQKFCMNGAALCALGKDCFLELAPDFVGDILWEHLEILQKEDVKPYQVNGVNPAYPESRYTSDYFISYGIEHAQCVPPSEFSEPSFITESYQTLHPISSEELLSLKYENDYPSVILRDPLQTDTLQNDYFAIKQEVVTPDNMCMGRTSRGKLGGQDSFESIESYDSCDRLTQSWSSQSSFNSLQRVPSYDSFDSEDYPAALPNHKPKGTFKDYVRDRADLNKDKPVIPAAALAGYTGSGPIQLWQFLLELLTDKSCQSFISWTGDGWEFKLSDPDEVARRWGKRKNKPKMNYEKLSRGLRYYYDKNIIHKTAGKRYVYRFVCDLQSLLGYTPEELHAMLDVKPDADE

RUNX1 [2] = target: RUNX1 (UniProt Q01196); experiment: RUNX1 binding intensity (PBM fluorescence), RUNX1 alone (arbitrary fluorescence units); higher = stronger binding; details: RUNX1 concentration 2 nM; ETS1 concentration 0 nM
Protocol: (§1)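 Cooperative gcPBM on 36-bp genomic probes with neighbouring ETS1 and RUNX1 sites. Recombinant human RUNX1 (2 nM) was incubated alone or with ETS1 (25 nM) and detected with anti-RUNX1 antibody plus Alexa488 secondary. Values are medians over 4 replicate spots; the RUNX1+ETS1 data were normalised to the RUNX1-only data. The probes sit in constant array flanks that are not printed.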

ETS1 [3] = target: T1, ETS1; experiment: ETS1 binding intensity (PBM fluorescence) in presence of RUNX1, normalised to ETS1-only experiment (arbitrary fluorescence units); higher = stronger binding; details: ETS1 concentration 1 nM; RUNX1 concentration 25 nM
RUNX1 [4] = target: RUNX1 (UniProt Q01196); experiment: RUNX1 binding intensity (PBM fluorescence) in presence of ETS1, normalised to RUNX1-only experiment (arbitrary fluorescence units); higher = stronger binding; details: RUNX1 concentration 2 nM; ETS1 concentration 25 nM
Protocol: as §1
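Wherever RUNX1 binding intensity (PBM fluorescence) in presence of ETS1, normalised to RUNX1-only experiment is given: Full-length recombinant human ETS1 or RUNX1 bound to double-stranded 36-bp genomic probes on microarrays, detected by protein-specific primary antibody and Alexa488 secondary, spot fluorescence as median of four replicate spots.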
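Wherever RUNX1 binding intensity (PBM fluorescence), RUNX1 alone is given: Full-length recombinant human RUNX1 bound to double-stranded 36-bp genomic probes on a high-density microarray, scored as Alexa488 fluorescence per spot via anti-RUNX1 antibody, median of four replicate spots.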

RUNX1, sequence (Q01196 whole entry): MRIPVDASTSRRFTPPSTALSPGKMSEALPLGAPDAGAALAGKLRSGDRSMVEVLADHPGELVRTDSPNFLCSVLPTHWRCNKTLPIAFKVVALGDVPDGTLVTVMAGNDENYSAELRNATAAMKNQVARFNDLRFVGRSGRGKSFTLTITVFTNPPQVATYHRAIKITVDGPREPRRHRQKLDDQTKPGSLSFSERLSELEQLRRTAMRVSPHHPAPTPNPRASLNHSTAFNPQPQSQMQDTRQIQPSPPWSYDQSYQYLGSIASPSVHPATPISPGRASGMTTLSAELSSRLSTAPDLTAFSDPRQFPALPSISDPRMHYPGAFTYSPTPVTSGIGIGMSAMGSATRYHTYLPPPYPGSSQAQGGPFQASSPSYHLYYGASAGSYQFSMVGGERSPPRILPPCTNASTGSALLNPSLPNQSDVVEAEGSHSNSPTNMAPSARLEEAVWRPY

Sequence | ETS1 binding intensity (ETS1 [1]) | RUNX1 binding intensity (RUNX1 [2]) | ETS1 binding intensity (ETS1 [3]) | RUNX1 binding intensity (RUNX1 [4])
GGTTTAACGTTTCCGGTTTGTGGCTAGTTTCTTGTC | 7540 | 1060 | 12500 | 3520
AGCCACGGACTTCCGCCTACAGGTCGCCGCAGGTCC | 701 | 756 | 882 | 1700
GCGGGCGGAAGTGCCGAGGTTGTACCGCGGCGCTGG | 2020 | 714 | 2260 | 1200
TTATTTCCTCTTTTTTTTTTTTTTTTTGGTTTTGCT | 483 | 1960 | 440 | 4230
CTCAGGAATGCGGAAGTGCTCTGTGGGCACCCACCA | 2970 | 707 | 5950 | 1560
AGACGGGACCGGAAGCCGGGCCGCAGGCGGCCGGGC | 5400 | 811 | 6650 | 1240
TTTGAGCGGGCAGGATGTGGTGACAATGATACTGCA | 4280 | 750 | 8140 | 2370
TTACGACACTTCCGGCGACGCCCCGCAGCCTTCACC | 2890 | 834 | 2740 | 1880
GTTCCTTTGAAAGCAGGATGTGGTTTGCCCCAGCTT | 5390 | 881 | 29200 | 3730
CACTTCCTCTGTGACTGCAGGTTTCCAACCACAAGC | 601 | 988 | 1510 | 2370
GGCCCCTGCTTCCGGGTGTGACGCGAACCGCGGGCA | 616 | 687 | 1050 | 1400
GCCTGCAGCTTCTTCCTGTGGCTTCTGCATCTCAGG | 4420 | 783 | 3930 | 1320
GTGCTAAGTGAGGAAGTGCAGTTTACCGCACGGTGG | 839 | 675 | 2410 | 935
TGAGCCCTACTTCCGGTGGTGCTGTGGTCTGCCCCT | 10700 | 786 | 13200 | 2330
